High-throughput results deposited in PubChem BioAssay by Broad Institute.
RAD54 branch = blocks human RAD54 Holliday junction branch migration. Q92698. FAM/BHQ fluorescence. 0.14% of 360,000 active. inhibition, % at 10.4 µM;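 active means mean normalized replicate activity at least 40 and at least half of replicates scoring 40 or more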;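 further: 0% = median of neutral control wells and 100% = median of positive control wells; inhibitors cause a drop in the FAM fluorescence signal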
INS-1E GSIS act = GLuc luminescence reporter in INS-1E cells, primary screen for activators of glucose-dependent secretion of insulin | AID 743287 | activation, % at 16.6 µM | INS-1E GLuc reporter insulin secretion, 2-3 h | 0.61% of 370,000 active;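 active means lowest replicate activation of at least 40%, so every replicate reaches that level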;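 further: 0% = median of neutral control wells and 100% = median of IBMX positive control wells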
RAD52 inh = blocks human RAD52 DNA annealing; P43351; 0.46% of 360,000 active; inhibition, % at 18.7 µM; recombinant RAD52 DNA annealing, FRET fluorescence;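 active means every replicate showing at least 50% inhibition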
AF4-AF9 inh = blocks AF4 peptide binding to human AF9. P42568. AlphaScreen, biotin-AF4 peptide binding to FLAG-AF9. inhibition, % at 10 µM. 0.47% of 350,000 active. AID 651704;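 active means every replicate reaching a set inhibition limit, whatever the replicate mean, cut at about 25% in these data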;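 further: 0% = plate neutral control median and 100% = total signal loss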
Target sequence (P42568 whole entry, looked up): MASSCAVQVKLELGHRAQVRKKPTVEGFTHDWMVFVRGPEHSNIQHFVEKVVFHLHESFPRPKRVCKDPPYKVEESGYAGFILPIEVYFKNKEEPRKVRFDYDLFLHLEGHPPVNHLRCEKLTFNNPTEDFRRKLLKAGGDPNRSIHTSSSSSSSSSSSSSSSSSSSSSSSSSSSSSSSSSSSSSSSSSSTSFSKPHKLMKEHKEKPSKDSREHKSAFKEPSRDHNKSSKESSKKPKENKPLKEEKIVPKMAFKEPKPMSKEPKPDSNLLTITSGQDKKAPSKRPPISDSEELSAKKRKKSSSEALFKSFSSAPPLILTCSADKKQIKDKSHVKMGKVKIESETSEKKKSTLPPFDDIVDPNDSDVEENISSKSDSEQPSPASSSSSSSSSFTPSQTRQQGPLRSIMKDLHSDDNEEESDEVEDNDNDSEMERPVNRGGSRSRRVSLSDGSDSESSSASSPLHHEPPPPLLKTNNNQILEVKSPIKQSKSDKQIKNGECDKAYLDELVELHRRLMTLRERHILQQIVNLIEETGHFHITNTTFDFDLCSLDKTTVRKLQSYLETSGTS
DENV2 CPE = inhibitors of DENV2 cytopathic effect; DENV2-infected cells, cytopathic effect rescue, plate reader; CPE inhibition, % at 9.99 µM; 1.7% of 350,000 active; in the data active means CPE inhibition above about 20%, passing the limit was not always enough; tested in BHK-21 cells;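 further: 0% = median of neutral control wells and 100% = median of positive control wells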
dFosB act = activators of mouse delta FosB homodimer; purified delta FosB, TAMRA-CDK5 oligo fluorescence polarization; percent of positive-control signal above neutral wells; AID 493131; P13346; activation, % at 25 µM; 0.99% of 340,000 active;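 active means mean activation above about 17%, with every replicate also reaching it, limit read from the data, passing the limit was not always enough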
Numbers without * were called inactive; ! = repeats disagree. An excerpt weighted towards active compounds, which were near 3.1% of everything screened.

How did Cc1cc(C)n(-c2nc(NCCCN(C)C)c3c4c(sc3n2)CCCC4)n1 do in these assays?
RAD54 branch: 21.5; INS-1E GSIS act: 14.2; RAD52 inh: 52.5*; DENV2 CPE: -2.2

Results for CC(C)(C)c1ccccc1OCC(O)CN1CCN(c2ccccn2)CC1 (stereo not drawn) ?
RAD54 branch: -3.4; INS-1E GSIS act: 63.4*; RAD52 inh: 13.7; AF4-AF9 inh: 5.7; DENV2 CPE: 7.5; dFosB act: -7.5

What do the screens show for `COc1ccc2c3c(n(C)c2c1)[C@@H](CO)N(C)CC31CN(C(=O)NC(C)C)C1`?
INS-1E GSIS act: 1.5; RAD52 inh: -3.4; AF4-AF9 inh: 2.1; DENV2 CPE: 2.8

Results for C[C@@H]1CCCCO[C@@H](CN(C)CC2CCCCC2)[C@@H](C)CN([C@H](C)CO)C(=O)c2cc(N(C)C)ccc2O1 ?
RAD54 branch: 6.1; INS-1E GSIS act: 11.7; RAD52 inh: -2.3; AF4-AF9 inh: 13.7; DENV2 CPE: 48.3*

What do the screens show for `COc1ccc(NC(=O)N(C)C[C@H]2Oc3c(NC(=O)c4ccncc4)cccc3C(=O)N([C@@H](C)CO)C[C@H]2C)cc1`?
RAD54 branch: 16.2; INS-1E GSIS act: 7.3; RAD52 inh: -11.7; AF4-AF9 inh: -0.5; DENV2 CPE: -5.8

Results for COCC(=O)Nc1ccc2c(c1)OC[C@H](C)N(Cc1ccccn1)C[C@@H](C)[C@H](OC)CN(C)C2=O ?
RAD54 branch: 1.9; INS-1E GSIS act: 0.7; RAD52 inh: -8.6; AF4-AF9 inh: 0.1; DENV2 CPE: 8.5

What do the screens show for `C/C=C/c1ccc2c(c1)[C@H]1[C@H](CCN1Cc1ccc(F)cc1)[C@H](CO)N2`?
INS-1E GSIS act: -5.8; RAD52 inh: 21.2; AF4-AF9 inh: 15.7; DENV2 CPE: 37.9*

How did CN1CCCC(OC(=O)c2ccc(C#N)cc2)C1 (stereo not drawn) do in these assays?
RAD54 branch: -4.4; INS-1E GSIS act: 57.4*; RAD52 inh: -13.8; AF4-AF9 inh: -0.1; DENV2 CPE: 6.1; dFosB act: -0.2

How did Cc1noc(C)c1NC(=O)Nc1cccc2c1O[C@H](CN(C)C(=O)Nc1ccccc1)[C@H](C)CN([C@@H](C)CO)C2=O do in these assays?
RAD54 branch: -1.8; INS-1E GSIS act: 9.8; RAD52 inh: 3.8; AF4-AF9 inh: 3.0; DENV2 CPE: -6.6

Results for OC[C@H]1Nc2ccc(-c3ccc(F)cc3)cc2[C@H]2[C@@H]1CCN2Cc1ccc(F)cc1 ?
RAD54 branch: -4.3; DENV2 CPE: -26.6

Results for Cc1ccn2c(NC3CCCCC3)c(-c3cccc(SC4CCCCC4)c3)nc2c1 ?
RAD54 branch: -3.8; INS-1E GSIS act: 7.0; RAD52 inh: -131.8; AF4-AF9 inh: 8.4; DENV2 CPE: inconclusive; dFosB act: 3.4

What do the screens show for `COc1ccc(Cc2nc(-c3ccc(-n4cccc4)cc3)no2)cc1OC`?
RAD54 branch: 5.8; INS-1E GSIS act: 55.7*; RAD52 inh: -44.9; AF4-AF9 inh: -1.0; DENV2 CPE: 6.3; dFosB act: 11.7

How did C[C@@H]1CN([C@@H](C)CO)C(=O)c2cc(C#Cc3cccc(F)c3)cnc2O[C@@H]1CN(C)C(=O)C1CCC1 do in these assays?
RAD54 branch: 3.8; INS-1E GSIS act: -7.3; RAD52 inh: -2.8; AF4-AF9 inh: -2.2; DENV2 CPE: 86.9*

What do the screens show for `C=CCn1c(SCC(=O)Nc2cc(C)on2)nnc1-c1ccncc1`?
RAD54 branch: -3.7; INS-1E GSIS act: 5.4; RAD52 inh: -48.3; AF4-AF9 inh: -1.1; DENV2 CPE: -3.7

What do the screens show for `CS(=O)(=O)Nc1ccc2c(c1)[C@@H]1C[C@H](CC(=O)NCC3CC3)O[C@@H](CO)[C@@H]1O2`?
RAD54 branch: -20.7; INS-1E GSIS act: 7.9; RAD52 inh: 16.9; AF4-AF9 inh: 1.1; DENV2 CPE: 0.7

Results for Cc1nn(Cc2ccc(Cl)cc2)c(C)c1NC(=O)CCCn1nc(C)c([N+](=O)[O-])c1C ?
INS-1E GSIS act: -20.6; dFosB act: 1.7

How did CO[C@@H]1CN(C)C(=O)c2ccc(NC(=O)Nc3cccc(F)c3)cc2OC[C@H](C)N(C(=O)Nc2c(C)noc2C)C[C@H]1C do in these assays?
RAD54 branch: -7.0; INS-1E GSIS act: -7.3; RAD52 inh: -12.0; AF4-AF9 inh: 2.4; DENV2 CPE: 11.3

What do the screens show for `C[C@H]1CN([C@@H](C)CO)C(=O)c2cc(NC(=O)CCC(F)(F)F)ccc2O[C@H]1CN(C)S(=O)(=O)c1ccccc1`?
RAD54 branch: -7.2; INS-1E GSIS act: -11.0; RAD52 inh: -0.7; AF4-AF9 inh: -1.0; DENV2 CPE: 8.5

What do the screens show for `CCOc1cc(OCC)cc(C(=O)N2CCC[C@@H]2C(=O)N2CCC[C@@H]2C(=O)NCc2ccccc2Cl)c1`?
INS-1E GSIS act: -17.6; RAD52 inh: 3.1; AF4-AF9 inh: 1.8; DENV2 CPE: 80.5*

What do the screens show for `COC(=O)c1cc(OC)c(OC)cc1NC(=O)c1ccccc1`?
RAD54 branch: 2.7; INS-1E GSIS act: -4.6; dFosB act: 2.3

Results for N#Cc1cccc(Oc2ccc(-c3cnc4ccccc4n3)cc2)c1C#N ?
INS-1E GSIS act: 87.2*; dFosB act: 6.0

How did Brc1ccc(OCc2nnc(SCC3CCCCC3)o2)cc1 do in these assays?
RAD54 branch: -2.9; INS-1E GSIS act: -13.3; RAD52 inh: -14.8; AF4-AF9 inh: -1.6; DENV2 CPE: 28.9*; dFosB act: 0.5

Results for C[C@H](CO)N1C[C@H](C)[C@H](CN(C)C(=O)C2CC2)Oc2ncc(-c3ccc(C(=O)N(C)C)cc3)cc2C1=O ?
RAD54 branch: 4.8; INS-1E GSIS act: 0.2; RAD52 inh: -1.4; AF4-AF9 inh: -3.8; DENV2 CPE: 9.8

What do the screens show for `C=C1C(=O)OC2C1CCC(C)=C1C(=O)C3OC3(C)C12` (stereo not drawn)?
RAD54 branch: 0.2; INS-1E GSIS act: 133.6*; RAD52 inh: -5.6; AF4-AF9 inh: -4.9; DENV2 CPE: -11.2; dFosB act: -5.8

What do the screens show for `Cc1ccc(Cc2c(-c3ccc(C)cc3)nc3ccc(Cl)cn23)cc1`?
RAD54 branch: -1.7; INS-1E GSIS act: 0.4; RAD52 inh: -54.6; AF4-AF9 inh: 1.6; DENV2 CPE: 24.6*

What do the screens show for `Cc1ccc(NCc2nnc(SCC(=O)Nc3ncc(C)s3)n2Cc2ccco2)c(C)c1`?
RAD54 branch: -0.6; INS-1E GSIS act: 156.3*; dFosB act: -6.6

How did Cn1c(=O)c(C(=O)NNC(=O)c2cccc(Cl)c2)c(O)c2ccccc21 do in these assays?
RAD54 branch: 4.4; INS-1E GSIS act: 544.6*; RAD52 inh: -1.9; AF4-AF9 inh: 0.3; DENV2 CPE: 19.2; dFosB act: 5.4

Results for CCOC(=O)c1c(NC(C)=O)sc2c(OC)c(Br)ccc12 ?
RAD54 branch: 3.2; INS-1E GSIS act: -1.2; RAD52 inh: -17.3; AF4-AF9 inh: 1.1; DENV2 CPE: 2.4; dFosB act: 4.2

Results for O=S(=O)(c1cccc(F)c1)N1CC[C@@H]2[C@H]1c1cc(-c3cccc(F)c3)ccc1N[C@@H]2CO ?
RAD54 branch: -28.2; INS-1E GSIS act: -6.9; DENV2 CPE: 51.6*
